Test results taken from PubChem BioAssay AID434926 (Sanford-Burnham Center for Chemical Genomics, 2010).
Some of the results follow. A number with no mark means an inactive call. The source made the active and inactive calls.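 Rule for the calls: active = at least twofold enzyme activation in any of six single-dose repeats, which the averaged readout prints as negative percent; inactive = the rest.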

The compounds below were run against Intestinal-type alkaline phosphatase (Homo sapiens) (UniProt P09923) (assay: enhancement of intestinal alkaline phosphatase activity – biochemical, luminescence, single concentration, uHTS hits, confirmation (AID 434926)). Settings: purified IAP, CDP-Star luminescence, 30 min; at 8.3 µM; hits give low values.
Intestinal-type alkaline phosphatase (Homo sapiens), sequence (P09923 whole entry, looked up): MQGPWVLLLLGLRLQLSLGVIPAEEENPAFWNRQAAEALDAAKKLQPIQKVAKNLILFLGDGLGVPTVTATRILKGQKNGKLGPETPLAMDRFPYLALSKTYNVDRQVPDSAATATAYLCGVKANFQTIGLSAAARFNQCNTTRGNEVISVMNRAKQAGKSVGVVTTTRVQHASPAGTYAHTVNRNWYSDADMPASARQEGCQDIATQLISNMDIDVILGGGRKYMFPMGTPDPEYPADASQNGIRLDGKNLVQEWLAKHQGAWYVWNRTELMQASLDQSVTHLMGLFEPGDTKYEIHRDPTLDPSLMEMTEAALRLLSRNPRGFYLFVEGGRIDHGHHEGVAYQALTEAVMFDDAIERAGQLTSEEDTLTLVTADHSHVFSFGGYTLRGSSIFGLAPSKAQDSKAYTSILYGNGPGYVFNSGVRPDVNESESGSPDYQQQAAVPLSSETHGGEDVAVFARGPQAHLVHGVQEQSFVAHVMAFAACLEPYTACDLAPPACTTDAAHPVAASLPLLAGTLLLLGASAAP

| SMILES | activation (%Activity, negative = activation) |
| --- | --- |
| N#C/C(=C\c1ccc(O)c(O)c1)C(=O)NCc1ccccc1 | -0.121% |
| Cc1c(NC(=O)CN(C)CC(=O)Nc2ccc(F)c(F)c2F)c(=O)n(-c2ccccc2)n1C | -0.594% |
| CCOC(=O)c1cn[nH]c1NC(=S)Nc1ccccc1 | -69.2% |
| CCC(C)C(=O)Nc1ccccc1N1CCN(c2ccc(F)cc2)CC1 (stereo not given) | 13.6% |
| CC(=O)c1ccc(NC(=O)C2CCCN2S(=O)(=O)c2cccs2)cc1 (stereo not given) | -85.1% (active) |
| O=C(NNC(=S)Nc1ccccc1)c1cccc(S(=O)(=O)N2CCOCC2)c1 | -70.7% |
| COc1cc(NC(=O)COC(=O)c2cnc(C)cn2)c(C)cc1[N+](=O)[O-] | 6.98% |
| c1ccc(CSCCc2ccncc2)cc1 | -33.2% (active) |
| CCOc1ccc(NC(=O)CSc2nncn2C)cc1 | -83.5% (active) |
| COCCSc1nnc(NC(=O)CCS(=O)(=O)Cc2ccccc2)s1 | -46.9% |
| OC1CN=C2Sc3ccccc3N2C1 (stereo not given) | -100% (active) |
| CC(C)(C)OC(=O)NCCCCCNC(=O)c1[nH]cnc1C(=O)Nc1nccs1 | -6.96% |
| COc1c(O)cc2oc(-c3ccc(O)c(O)c3)cc(=O)c2c1O | -36.9% |
| OCCCN1c2ccccc2Nc2nnc(-c3ccccc3)cc21 | -25.8% |
| Cc1cccc(NS(=O)(=O)c2cccc(C(=O)NNC(=O)c3ccccc3O)c2)c1 | 29.2% |
| COc1ccc(C(=O)NNc2cc(C)nc(NNC(=O)c3ccc(OC)cc3)n2)cc1 | -9.79% |
| C#CCOCCOCCOCCNc1nc(N2CCN(C(=O)CCCCCCCCCCNC(=O)[C@H]([C@@H](C)CC)n3cc(CCCCN=C(N)N)nn3)CC2)nc(N2CCN(C(=O)CCCCCCCCCCNC(=O)[C@H](CO)n3cc(CCCSC)nn3)CC2)n1 | 38.5% |
| O=C(Nc1ccon1)c1nc[nH]c1C(=O)NCc1ccccc1 | 88.5% |
| CCCOCC(O)CC(CC)C(=O)NNC(=S)Nc1ccccc1 (stereo not given) | -138% (active) |
| COc1ccc2c(c1OC)C(=O)N(c1ncn[nH]1)C2 | 12.6% |
| COc1cccc(CNS(=O)(=O)c2ccc3c(c2)N(C(C)=O)CCS3)c1 | -34.5% |
| c1ccc2[nH]c(-c3nc4ccccc4[nH]3)nc2c1 | 10.7% |
| CCC(C(=O)Nc1ccc(C(C)C)cc1)c1ccccc1 (stereo not given) | -30.6% |
| COc1cccc(/C=N\NC(=O)C2=NNC(=O)C2C)c1O (stereo not given) | 34.8% |
| CC(=NCc1ccc2c(c1)OCO2)C1=C(O)c2ccccc2C1=O | -2.92% |
